Each structure is given as a SMILES string.

In general, Inhibition refers to the drop in the measured response relative to a control, in per cent. Higher therefore signals a response far below the control.

Holding throughout (assay type): functional
The test system of assay [1] is Plasmodium falciparum. Nature of the assay: GSK_TCMDC: Inhibition of Plasmodium falciparum 3D7 in whole red blood cells, using parasite LDH activity as an index of growth. Test compounds present at 2uM.
In assay [2] the test system is Plasmodium falciparum. Nature of the assay: GSK_TCMDC: Inhibition of Plasmodium falciparum Dd2 in whole red blood cells, using parasite LDH activity as an index of growth. Test compounds present at 2uM.
A further assay concerns HepG2. Description: GSK_TCMDC: Percent inhibition of human HepG2 cell line. Test compounds present at 10uM.

Consider `Cc1cccc(C)c1N1CCN(C2CCC(NC(=O)c3cc4ccccc4[nH]3)CC2)CC1` (stereo not drawn), for which the values for the Inhibition in the assay with Plasmodium falciparum [1], in the assay with Plasmodium falciparum [2] and with HepG2 were 100%, 64% and 31%, respectively.
With `COc1ccc(-c2ccc(NC(=O)c3cccc(Cl)c3)cc2)cc1CN1CCN(C)CC1.O=C(O)C(F)(F)F`, the figures for the Inhibition with Plasmodium falciparum [1], in the assay with Plasmodium falciparum [2] and in the assay with HepG2 were 90%, 33% and 42%, respectively.
Turning to `O=C(Nc1ccccc1)Nc1ccc(-n2ccc(C(F)(F)F)n2)cc1`, the Inhibition in the assay with Plasmodium falciparum [1] was 95%; with Plasmodium falciparum [2], 85%; in the assay with HepG2, 15%.
For the compound `Cc1cc2nc(-c3ccc(C(=O)NCc4ccc(C(C)(C)C)cc4)cc3)[nH]c2cc1C`, the Inhibition in the assay on Plasmodium falciparum [1] stood at 100%; in the assay on Plasmodium falciparum [2], 59%; with HepG2 it was 3%.
For `Cl.N#Cc1ccc(C2CCN(CC[C@H](N)Cc3ccc(Cl)s3)CC2)cc1`, the values for the Inhibition in the assay with Plasmodium falciparum [1], in the assay on Plasmodium falciparum [2] and with HepG2 were 92%, 30% and 31%, respectively.
Take `Cc1cccc2nc(-c3cccc(-c4ccc(CNCCNC(=O)c5ccnn5C)cc4)c3)[nH]c12.O=C(O)C(F)(F)F`: the Inhibition with Plasmodium falciparum [1] is on record as 100%; with Plasmodium falciparum [2], 100%; in the assay with HepG2, 21%.
For `COCCCNc1sc(S(=O)(=O)c2ccccc2)nc1S(=O)(=O)c1ccc(C)cc1`, the Inhibition in the assay on Plasmodium falciparum [1] is given as 84%; in the assay on Plasmodium falciparum [2], 44%; with HepG2, 7%.
`Cc1cc(N)c2cc(NC(=O)/C=C/c3ccccc3Cl)ccc2n1`: the Inhibition with Plasmodium falciparum [1] is listed as 100%; with Plasmodium falciparum [2], 98%; in the assay with HepG2, 81%.
Turning to `O=C(O)C(F)(F)F.O=C1CCCN1CCCNCc1ccc(-c2cccc(-c3nc4ccccc4[nH]3)c2)cc1`, the Inhibition with Plasmodium falciparum [1] turned out to be 96%; with Plasmodium falciparum [2], 0%; in the assay with HepG2 it was 19%.
With `CN1CCC(C(=O)Nc2ccc(-c3cccc(-c4nc5cc(F)ccc5[nH]4)c3)cc2)CC1`, the Inhibition is recorded as 100% in the assay on Plasmodium falciparum [1], 5% with Plasmodium falciparum [2] and 19% in the assay on HepG2.
In the same order, the values of `CCN1C(=O)C(CC(=O)Nc2cccc(Cl)c2)N(Cc2ccc(OC)c(OC)c2)C1=S` (stereo not drawn) are 100%, 68% and 13%.
As to `O=C(Nc1cccc(Oc2ccccc2)c1)N[C@H]1CCN(Cc2ccc(OCCCN3CCCCC3)cc2)C1`, the Inhibition came out at 100% in the assay on Plasmodium falciparum [1], 70% in the assay with Plasmodium falciparum [2] and 94% in the assay on HepG2.
For the compound `Cl.Clc1cnc2ccc3c(c2c1CCN1CCC(NCc2cc4c(cn2)OCCO4)CC1)OCCO3`, the Inhibition came out at 92% with Plasmodium falciparum [1], 18% in the assay with Plasmodium falciparum [2] and 3% with HepG2.
As to `CCOc1ccc2c(N/N=C/c3cccc([N+](=O)[O-])c3)cc(C)nc2c1`, the Inhibition in the assay on Plasmodium falciparum [1] worked out at 100%; with Plasmodium falciparum [2], 97%; in the assay with HepG2 it was 4%.
For `NC(=O)c1ccccc1Nc1nc(Nc2cc[nH]n2)ncc1Cl`, the Inhibition came out at 96% with Plasmodium falciparum [1], 93% with Plasmodium falciparum [2] and 67% with HepG2.
Turning to `CN(C)CCNCc1cccc(-c2ccc3c(Nc4ccc(Oc5ccccc5)cc4)ccnc3c2)c1`, the Inhibition in the assay with Plasmodium falciparum [1] came out at 100%; with Plasmodium falciparum [2], 99%; with HepG2, 31%.
Consider `COc1ccc2nc3cc(Cl)ccc3c(Nc3ccc(C(=O)O)cc3)c2c1.Cl`, for which the Inhibition with Plasmodium falciparum [1] is recorded as 94%; in the assay with Plasmodium falciparum [2], 95%; in the assay with HepG2, 0%.
On to `O=C(c1ccc(F)cc1)N1CCOC(CCN2CCC(c3ccccc3)CC2)(c2ccc(Cl)c(Cl)c2)C1` (stereo not drawn), for which the Inhibition turned out to be 88% in the assay with Plasmodium falciparum [1], 84% with Plasmodium falciparum [2] and 29% with HepG2.
For the compound `COc1ccc(S(=O)(=O)NC2CCN(c3ccc(C(F)(F)F)cc3NC(=O)OCC(C)C)CC2)cc1`, the Inhibition amounted to 85% in the assay on Plasmodium falciparum [1], 13% with Plasmodium falciparum [2] and 19% with HepG2.
As for `COc1ccc2nc3cc(Cl)ccc3c(NCCO)c2c1.Cl`, the Inhibition with Plasmodium falciparum [1] is 100%; in the assay with Plasmodium falciparum [2], 93%; in the assay on HepG2, 12%.
For `O=C(Nc1ccc2c(c1)CCC2)c1ccc(N2CCN(c3ccncc3)CC2)cc1.O=C(O)C(F)(F)F`, the results for the Inhibition in the assay on Plasmodium falciparum [1], in the assay with Plasmodium falciparum [2] and in the assay on HepG2 were 100%, 75% and 72%, respectively.
`CCN(CC)c1ccccc1CNC(=O)c1cc(Cl)c(N)cc1OC`: the Inhibition is 97% in the assay on Plasmodium falciparum [1], 94% in the assay on Plasmodium falciparum [2] and 6% with HepG2.
On the same counts, the results for `COc1ccc2c(=NN=Cc3cccc(C)n3)cc(-c3ccccc3)[nH]c2c1` are 97%, 25% and 0%.
Take `N#Cc1cccc(NC(=O)Nc2ccc(-c3csc(-c4nc5ccccc5[nH]4)c3)cc2)c1`: the Inhibition is listed as 100% in the assay with Plasmodium falciparum [1], 97% with Plasmodium falciparum [2] and 63% in the assay on HepG2.
For the compound `COc1ccccc1C(=O)C1CCCN(C(=O)c2ccccc2C(F)(F)F)C1` (stereo not drawn), the results for the Inhibition in the assay with Plasmodium falciparum [1], in the assay on Plasmodium falciparum [2] and with HepG2 were 91%, 84% and 0%, respectively.
`Nc1c(Cl)cc(C(O)CNCCCCCOCCc2ccccc2)cc1C(F)(F)F` (stereo not drawn): the figures for the Inhibition with Plasmodium falciparum [1], in the assay with Plasmodium falciparum [2] and in the assay with HepG2 were 99%, 96% and 3%, respectively.
With `COc1ccccc1C1CCN(C2CCC(NC(=O)/C=C/c3cc(F)cc(F)c3)CC2)CC1` (stereo not drawn), the Inhibition with Plasmodium falciparum [1] amounted to 91%; in the assay on Plasmodium falciparum [2], 15%; in the assay on HepG2 it was 45%.
In the case of `NC1CCN(c2nc(NCCc3ccc(O)cc3)nc(NCc3ccccc3-c3ccc(C(F)(F)F)cc3)n2)CC1.O=C(O)C(F)(F)F`, the Inhibition with Plasmodium falciparum [1] amounted to 100%; in the assay on Plasmodium falciparum [2], 72%; with HepG2 it was 18%.
As for `COc1ccc(N2C(=O)C3C(C2=O)C2(C)c4ccccc4C3(C)c3ccccc32)c([N+](=O)[O-])c1` (stereo not drawn), the Inhibition is on record as 99% in the assay with Plasmodium falciparum [1], 54% in the assay with Plasmodium falciparum [2] and 11% with HepG2.
Consider `COCCn1ccc2c3c(N)nc(N)nc3ccc21`, for which the figures for the Inhibition in the assay with Plasmodium falciparum [1], in the assay on Plasmodium falciparum [2] and in the assay on HepG2 were 93%, 29% and 43%, respectively.
In the case of `CS(=O)(=O)CCOCc1ccc(-c2ccc3ncnc(Nc4ccc(OCc5cccc(F)c5)c(Cl)c4)c3c2)o1`, the Inhibition with Plasmodium falciparum [1] is on record as 96%; with Plasmodium falciparum [2], 43%; with HepG2 it was 1%.
For the compound `Cl.Clc1ccc2c(NCCNc3ccnc4cc(Cl)ccc34)ccnc2c1`, the results for the Inhibition with Plasmodium falciparum [1], in the assay on Plasmodium falciparum [2] and in the assay with HepG2 were 100%, 96% and 6%, respectively.
On to `CCc1ccc(N2C(=O)C3C(Cc4ccc(OC(C)(C)C)cc4)NC4(C(=O)N(Cc5ccccc5)c5ccc(F)cc54)C3C2=O)cc1` (stereo not drawn), for which the values for the Inhibition in the assay with Plasmodium falciparum [1], with Plasmodium falciparum [2] and in the assay on HepG2 were 96%, 49% and 9%, respectively.
In the same order, the values of `COc1ccc2nccc([C@@H](O)CN3CCC(NC(=O)Cc4cc5ccccc5s4)CC3)c2c1` are 92%, 42% and 16%.
As to `Cc1cccc2nc(-c3ccc(-c4ccc(NC(=O)C(C)CN5CCN(C)CC5)cc4)s3)[nH]c12` (stereo not drawn), the Inhibition with Plasmodium falciparum [1] is 100%; with Plasmodium falciparum [2], 99%; in the assay with HepG2, 17%.
As to `CC1(C)CCC(=Cc2ccc(Cl)cc2)CC1(O)Cn1ccnc1` (stereo not drawn), the Inhibition in the assay with Plasmodium falciparum [1] is listed as 99%; in the assay with Plasmodium falciparum [2] it was 74%; in the assay on HepG2, 0%.
Turning to `Cc1ccc(O)cc1Nc1ccnc2cc(-c3nccs3)ccc12.Cl`, the figures for the Inhibition in the assay on Plasmodium falciparum [1], in the assay with Plasmodium falciparum [2] and in the assay on HepG2 were 100%, 83% and 63%, respectively.
With `COc1cc2nc(C)nc(Nc3cccc(Br)c3)c2cc1OC.Cl`, the results for the Inhibition in the assay with Plasmodium falciparum [1], with Plasmodium falciparum [2] and in the assay on HepG2 were 100%, 82% and 0%, respectively.
Consider `O=C(Cn1c(CCc2cccc(F)c2F)cc(=O)c2cccnc21)N(CCCn1ccnc1)Cc1ccc(-c2ccc(C(F)(F)F)cc2)cc1`, for which the Inhibition was 96% in the assay on Plasmodium falciparum [1], 47% in the assay with Plasmodium falciparum [2] and 38% with HepG2.
In the case of `Cc1ccnc(NC(c2cccc(OCc3ccccc3)c2)c2ccc3cccnc3c2O)c1` (stereo not drawn), the Inhibition in the assay on Plasmodium falciparum [1] was determined as 95%; in the assay with Plasmodium falciparum [2], 88%; in the assay with HepG2 it was 26%.
Regarding `CC(=O)N(C)c1cccc(C(=O)Nc2cccc(-c3ccc(-c4nc5cc(C(F)(F)F)ccc5[nH]4)cc3)c2)c1`, the Inhibition is recorded as 90% in the assay with Plasmodium falciparum [1], 31% in the assay with Plasmodium falciparum [2] and 63% with HepG2.
In the case of `CCCCSc1nc2c(c(=O)n1Cc1ccco1)C1(CCCCC1)Cc1ccccc1-2`, the Inhibition in the assay with Plasmodium falciparum [1] is 96%; with Plasmodium falciparum [2], 78%; in the assay on HepG2, 13%.
Take `CCOC(=O)N/N=C/[C@H](CCc1ccccc1)NC(=O)[C@H](CC(C)C)NC(=O)c1cc2cccc(OC)c2o1`: the Inhibition in the assay on Plasmodium falciparum [1] was determined as 84%; with Plasmodium falciparum [2], 58%; in the assay with HepG2, 3%.
With `O=C(O)C(F)(F)F.Oc1ccc(CCCNc2nc(NCc3ccccc3-c3ccccc3)nc(N3CCNCC3)n2)cc1`, the Inhibition came to 94% with Plasmodium falciparum [1], 48% with Plasmodium falciparum [2] and 39% with HepG2.
Take `Fc1ccc2[nH]c(-c3cccc(-c4ccc(CN5CCCCC5)cc4)c3)nc2c1.O=C(O)C(F)(F)F`: the Inhibition in the assay on Plasmodium falciparum [1] worked out at 99%; in the assay with Plasmodium falciparum [2], 97%; with HepG2, 46%.
As to `C[C@@H](N)C#Cc1cc2c(Nc3ccc(OCc4cccc(F)c4)c(Cl)c3)ncnc2s1.O=CO`, the figures for the Inhibition in the assay on Plasmodium falciparum [1], in the assay on Plasmodium falciparum [2] and in the assay on HepG2 were 89%, 23% and 17%, respectively.

The values are drawn from ChEMBL document CHEMBL1157539, “Thousands of chemical starting points for antimalarial lead identification” (Nature, 2010).
